M1 PAM parental: nonselective activator or artifact in parental CHO-K1 calcium assay. AID 602247. 0.02% of 360,000 active. ATP EC20, Fluo-8 calcium fluorescence; 0% at ATP EC20, 100% at ATP max. activation, % at 3 µM;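 active means activation above the run cutoff, the mean activation of all test compounds plus 3 SD, cut at about 40% in these data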;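 further: peak over basal fluorescence ratio in a 140 s read after ATP addition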
CHO-K1 Ca antag: counter-screen for M1 antagonists: effect in parental CHO-K1 cells; ATP-induced calcium, Fluo-8 fluorescence; inhibition, % at 3 µM; 0.6% of 360,000 active;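 active means inhibition above a per-plate cutoff, the plate's mean sample inhibition plus 3 SD, cut at about 24% in these data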;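 further: 0% = DMSO plus EC80 ATP and 100% = DMSO alone without ATP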
M1 ag parental: nonselective activator or artifact in parental CHO-K1 cells. Fluo-8 calcium fluorescence; scaled to maximal ATP response, vehicle zero. activation, % at 3 µM. 0.48% of 360,000 active. AID 602248; in the data active means activation above about 15%;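 further: untransfected CHO-K1 host cells lacking M1 receptor as counterscreen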
M1 PAM: human CHRM1 positive allosteric modulation; 0.088% of 360,000 active; AID 588819; CHO-K1 hM1, Fluo-8 calcium fluorescence, ACh EC20; 0% = ACh EC20, 100% = maximal ACh; P11229; activation, % at 3 µM; in the data active means activation above about 19%, passing the limit was not always enough
Target sequence (P11229 whole entry, looked up): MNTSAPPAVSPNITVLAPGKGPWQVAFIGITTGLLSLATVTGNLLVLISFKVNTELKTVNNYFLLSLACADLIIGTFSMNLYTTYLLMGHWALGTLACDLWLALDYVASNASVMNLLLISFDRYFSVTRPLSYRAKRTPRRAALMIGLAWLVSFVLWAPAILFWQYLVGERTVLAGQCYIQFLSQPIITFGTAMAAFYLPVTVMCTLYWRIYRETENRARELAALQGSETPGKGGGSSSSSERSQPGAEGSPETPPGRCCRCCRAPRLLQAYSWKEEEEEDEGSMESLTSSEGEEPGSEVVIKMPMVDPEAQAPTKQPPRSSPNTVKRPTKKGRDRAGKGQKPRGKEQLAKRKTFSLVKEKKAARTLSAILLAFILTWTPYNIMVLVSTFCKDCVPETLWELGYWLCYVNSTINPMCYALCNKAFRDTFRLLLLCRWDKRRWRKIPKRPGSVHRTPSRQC
M1 ag: agonists of human M1 muscarinic receptor; P11229; CHO-K1 hM1, Fluo-8 calcium fluorescence, agonist mode; 0% DMSO, 100% acetylcholine EC100; activation, % at 3 µM; 0.33% of 360,000 active; AID 588814;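 active means activation above the run's mean compound activation plus 3 SD, cut at about 16% in these data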;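 further: peak over basal fluorescence ratio within a 140 s kinetic read after compound addition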
M1 antag: antagonists of human M1 muscarinic receptor; P11229; CHO-K1 hM1, Fluo-8 calcium fluorescence, ACh EC80 antagonist; inhibition, % at 3 µM; 1.3% of 360,000 active;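 active means percent inhibition above its own plate's cutoff, namely the mean of that plate's compound wells plus 3 SD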;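 further: peak over basal fluorescence ratio during 140 s after agonist addition; 0% = ACh EC80 plus DMSO and 100% = DMSO alone without agonist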
* hit, by the source's call; . = no result given. Most compounds without a hit are left out; they make up all but 2.3% or so of the library.

SMILES | M1 PAM parental | CHO-K1 Ca antag | M1 ag parental | M1 PAM | M1 ag | M1 antag
NC(=O)c1ccccc1NC(=O)c1ccccc1Cl | -22.4 | 7.7 | 0.2 | 4.9 | -3.1 | -6.8
COc1ccc(-c2cc3c(=O)n(CC(=O)NCc4ccccc4F)ncn3n2)cc1 | 6.4 | 26.2* | 3.5 | -11.6 | -0.4 | 9.8
O=C(N/N=C/c1ccccc1)c1ccc(CN2C(=O)c3cccc4cccc2c34)cc1 | 17.8 | -8.8 | 1.2 | 10.4 | 43.4* | -7.7
Cc1ccsc1/C=N/NC(=O)c1nnn(-c2nonc2N)c1C(C)C | 15.3 | -13.5 | 6.5 | 1.4 | 4.0 | -7.6
Cc1cc2c(cc1C)N(C(=O)CSc1nncn1C)C(C)(C)c1ssc(=S)c1-2 | 27.9 | -33.0 | -0.7 | -31.3 | -12.2 | 23.5
Cc1ccc2c(c1)C1CN(C)CCC1N2S(=O)(=O)c1cc(C(F)(F)F)ccc1Cl (stereo unspecified) | -18.9 | 5.8 | 0.3 | 13.4 | 4.5 | -3.1
Cc1noc(C(=O)Nc2ccc(F)c(Cl)c2)c1Cl | 0.9 | -20.1 | 3.1 | -29.9 | -7.5 | 82.8*
CCc1nc2ccc(C(=O)Nc3ccc(NC(C)=O)cc3)cn2c1N(CCC(C)C)CCN(C)C | 9.5 | -0.8 | 1.8 | 2.6 | 0.3 | -6.9
COc1ccc(CN2C(=O)C(CC(=O)NCC3CCCCC3)CC(C(=O)N(C(C)C)C(C)C)=C2C)cc1 (stereo unspecified) | 13.1 | -11.6 | -0.8 | 5.1 | -5.7 | -5.7
CC(C)(O)C#Cc1ccc(N2C(c3ccsc3)=Cc3ccc(F)cc3C2c2c[nH]c3ccccc23)cc1 (stereo unspecified) | 4.7 | -6.0 | 0.2 | . | . | .
CC1CCN(CCOc2ccc(OCc3ccccc3)cc2)CC1 | 19.5 | -9.3 | 2.2 | -24.6 | -10.7 | 61.4*
COc1cc(OC)nc(Nc2nc(CN)cs2)n1 | -0.2 | 0.7 | 0.3 | 2.7 | -2.3 | -8.0
CC(=O)Nc1cccc(NS(=O)(=O)c2ccc3c(c2)CCC(=O)N3)c1 | 11.0 | 1.0 | 0.3 | 9.0 | -1.0 | -21.1
CCCCn1nnnc1C(c1ccccc1)N1CCN(C/C=C/c2ccccc2)CC1 (stereo unspecified) | 3.5 | -3.8 | 0.0 | -26.0 | -6.5 | 53.4*
O=C(NN1C(=O)C2C(c3ccccc3)C=CC(c3ccccc3)C2C1=O)c1ccccc1 (stereo unspecified) | 27.9 | -11.4 | 4.7 | -27.4 | -10.8 | 46.1*
CC(C)(C)c1ccc(C(=O)NC(=O)COC(=O)c2ccc(Br)o2)cc1 | 12.5 | -22.1 | 1.1 | 8.7 | -4.8 | -19.1
Cc1cc([N+](=O)[O-])nn1Cc1ccc(C(=O)N/N=C/c2ccc(O)cc2O)cc1 | 22.2 | -8.0 | 0.7 | 3.0 | -2.2 | -6.6
Cc1ccc(-c2csc(N/N=C/c3ccco3)n2)cc1 | 21.2 | -11.0 | 0.2 | 0.0 | -4.4 | -1.2
O=C(NCCN1CCOCC1)c1ccc(Cl)c(S(=O)(=O)N2CCCCC2)c1 | -29.7 | 17.0 | 0.0 | -8.1 | -1.9 | 49.4*
CNS(=O)(=O)c1cnccc1N1CCN(C)CC1 | 17.3 | 4.8 | 2.9 | 6.0 | -11.7 | -4.7
CC1(C(=O)NS(=O)(=O)c2ccc(Br)cc2)CCN1C(=O)CCC1CCCC1 (stereo unspecified) | 18.4 | -6.7 | -0.3 | 12.5 | -1.7 | -11.4
NC(c1csc(Nc2ccc(C(F)(F)F)cn2)n1)C1CCCCC1 (stereo unspecified) | 12.8 | -6.7 | 1.6 | 7.4 | 1.7 | -7.3
CC(NC(=O)c1ccc(Cl)c(S(=O)(=O)N2CCCCCC2)c1)c1cccnc1 (stereo unspecified) | 3.9 | -10.3 | 3.2 | -27.2 | -7.0 | 37.1*
O=C(Nc1nnc(C(F)(F)F)s1)c1ccc(Br)s1 | -13.0 | 3.4 | 13.1 | -3.4 | 3.2 | 28.4*
CCn1c(CCC(=O)O)nc2cc(S(=O)(=O)N(C)C)ccc21 | -15.5 | 29.9* | -0.3 | 3.6 | -6.8 | -4.7
SMILES | M1 PAM parental | CHO-K1 Ca antag | M1 ag parental | M1 PAM | M1 ag | M1 antag
Cc1ccc(NC(=O)C2(C)CCN2Cc2cccc3c2OCO3)cc1O (stereo unspecified) | 9.9 | -11.8 | 3.2 | -7.4 | -0.8 | 1.5
CN1OC[C@@H]2CN(Cc3cc(Cl)cc(Cl)c3)[C@H](c3cccc(-c4ccc(C#N)cc4)c3)C[C@@H]21 | -3.8 | 0.9 | -0.3 | 7.3 | -1.3 | -13.2
Nc1ccc2cc3[nH]c4cc(N)ccc4c3nc2c1 | -14.2 | 56.8* | 33.2* | -17.9 | 35.7* | 57.1*
C[C@H](CO)N1C[C@H](C)[C@@H](CN(C)S(=O)(=O)c2ccc(F)cc2)OCc2cn(nn2)CCCC1=O | 5.3 | -9.6 | -0.6 | -9.9 | -7.1 | 13.9
O=C(Nc1nc(-c2ccccc2)cs1)c1ccccc1NS(=O)(=O)c1ccc(F)cc1 | -12.2 | 31.6* | 14.3 | -23.3 | 0.2 | 41.7*
O=C(Nc1ccccc1F)c1c[nH]c(=O)[nH]c1=O | -3.9 | -9.3 | 0.1 | -11.9 | -3.4 | 39.5*
Cc1ccc(S(=O)(=O)N/N=C\C=C\c2ccccc2)cc1 | -5.7 | 2.9 | -0.3 | 9.1 | 0.1 | -9.1
COc1ccc(-c2n[nH]c(C)c2-c2ccc(Cl)cc2)c(O)c1 | 1.7 | -0.3 | 0.0 | 5.3 | -2.5 | -10.3
COC(=O)[C@]12CCCCC=C1N(Cc1cccc3ccccc13)C(=O)[C@H](CC(=O)NCCC(C)C)C2 | 0.3 | 11.1 | 6.0 | . | . | .
O=[N+]([O-])c1ccc2cn[nH]c2c1 | -9.8 | 35.5* | 1.9 | 1.2 | -0.1 | -18.5
CCN(CC)c1ccc(C2C(C(=O)OCCOC(C)C)=C(C)NC3=C2C(=O)CCC3)cc1 (stereo unspecified) | -8.2 | 19.5 | 0.1 | -22.9 | -5.5 | 90.1*
CNc1ncc(Cc2ccccc2)s1 | -13.9 | 24.2* | -0.5 | 7.3 | -6.2 | -6.9
CC1(C)Cc2c(sc(NC(=O)c3ccc(Br)o3)c2C#N)CO1 | -8.1 | 25.3* | 0.3 | 7.0 | -0.8 | -2.1
Nc1cc(N)nc(SCCOc2ccccc2)n1 | 2.6 | 5.5 | 0.7 | 15.6 | 3.2 | -26.5
Cc1cccc(C2N(c3ccc(F)cc3)C(=O)C3CCCN32)c1 (stereo unspecified) | -13.0 | 30.6* | -0.5 | -2.7 | -6.6 | -1.9
O=C(NCc1nc(-c2ccc(C(F)(F)F)cc2)no1)Nc1ccc(F)cc1F | 3.7 | -3.0 | 1.8 | -2.7 | -0.1 | -9.7
Cc1cccc(C)c1-n1nnnc1C1c2ccccc2C(=O)N1CCCn1ccnc1 (stereo unspecified) | -4.0 | -3.7 | 0.0 | . | . | .
CCN(CC(=O)Nc1ccc(NC(C)=O)cc1)C(=O)c1cc(-c2ccccc2Cl)nc2ccccc12 | -5.0 | 2.9 | 8.5 | -16.0 | -0.5 | 41.0*
Cc1cc(C(=O)N2CCC2(C)C(=O)O)nn1C(C)(C)C (stereo unspecified) | -10.8 | 26.8* | -0.2 | 4.6 | -1.6 | -21.8

Screening data: PubChem, The Scripps Research Institute Molecular Screening Center
